Laboratory results published in PubChem BioAssay (Tox21).
Records with an inconclusive call do not appear. Calls of active or inactive are those of the source. Unless noted, the call rests on the fitted dose curve; in most records, active means well fitted curve in the direction sought with a large enough effect in the repeat runs; inconclusive means weak or mixed curves; inactive means no such curve, though single readings can be large; an effect the other way counts as inactive or inconclusive.

Key:
[1] = qHTS assay for small molecules that induce genotoxicity in human embryonic kidney cells expressing luciferase-tagged ATAD5 (AID 651632); further: nearly all actives have a fitted effect of over 15% in size
How it was run: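 A rise in luciferase signal from ATAD5-tagged HEK293T cells marks genetic stress. Cells were exposed to compounds for 16 hr at 37C, 5% CO2, then luciferase was quantified after a 30 min room-temperature incubation with Amplite.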

[2] = qHTS assay for small molecule agonists of the p53 signaling pathway - cell viability (AID 651633; calls by dose curve;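 further: p53RE-bla HCT reporter cells with a stable beta-lactamase p53 reporter; series mostly up to about 83 µM; nearly all actives have a fitted effect of over 30% in size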)
How it was run: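 p53RE-bla cells were treated with compound for 16 hours at 37 C. Cytotoxicity was then measured as CellTiter-Glo luminescence after 30 min at room temperature.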

[3] = qHTS assay for small molecules that induce genotoxicity in human embryonic kidney cells expressing luciferase-tagged ATAD5 - cell viability (AID 651634; calls by dose curve; further: nearly all actives have a fitted effect of over 25% in size)
How it was run: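 Cytotoxicity counter-readout: after 15.5 hr compound treatment at 37C, live-cell protease activity in ATAD5-luciferase HEK293T cells measured by CellTiter-Fluor fluorescence, 30 min development at 37C.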

[4] = qHTS assay for small molecule disruptors of the mitochondrial membrane potential - cell viability (AID 720634; calls by dose curve;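 further: human HepG2 liver cancer cells; series mostly up to about 83 µM; nearly all actives have a fitted effect of over 20% in size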)
How it was run: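 Cytotoxicity was quantified from ATP content by CellTiter-Glo luminescence in the same wells as the MMP dye read-out. HepG2 (2,000 cells/well) were plated overnight and exposed to compounds for 1 hr at 37 C.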

[5] = qHTS assay for small molecule disruptors of the mitochondrial membrane potential (AID 720635)
How it was run: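 HepG2 cells exposed to compound 1 hr at 37C, then Mito-MPS dye 30 min. Ratio read of aggregate (540/590 nm) versus monomer (490/535 nm) fluorescence.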

[6] = qHTS assay to test for compound auto fluorescence at 590 nm (red) in HepG2 cells (AID 720674)
How it was run: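 HepG2 cells, 2,000 per well in MEM with 10% FBS, attached overnight at 37 C, then got 23 nL compound or DMSO. After 1 hr at 37 C, 5% CO2, red fluorescence was read at 540/590 nm against Rose Bengal sodium as reference.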

[7] = qHTS assay to test for compound auto fluorescence at 535 nm (green) in HepG2 cells (AID 720675)
[8] = qHTS assay to test for compound auto fluorescence at 590 nm (red) in HEK293 cells (AID 720679)
How it was run: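 Autofluorescence equivalency to Rose Bengal sodium, 540/590nm, in HEK293 cells exposed overnight to 23 nL compound per well.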

[9] = qHTS assay to test for compound auto fluorescence at 535 nm (green) in HEK293 cell free culture (AID 720682)
How it was run: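 Compounds were pin-transferred into cell-free DMEM with 10% FBS, and green fluorescence was read at excitation 485 nm and emission 535 nm. Intensities were expressed as fluorescein-equivalent values.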

[10] = qHTS assay to test for compound auto fluorescence at 590 nm (red) in HEK293 cell free culture (AID 720683)
How it was run: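 Cell-free wells of DMEM with 10% FBS received compound, and intrinsic fluorescence was read at excitation/emission 540/590 nm. Values expressed as equivalence to Rose Bengal sodium.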

[11] = qHTS assay to test for compound auto fluorescence at 590 nm (red) in HepG2 cell free culture (AID 720684)
How it was run: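 Rose Bengal sodium served as the reference for red signal. Test compounds were dispensed into serum-containing MEM (10% FBS) without cells, and plates were read at 540/590 nm.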

[12] = qHTS assay to test for compound auto fluorescence at 460 nm (blue) in HepG2 cell free culture (AID 720685)
How it was run: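 Cell-free plates of MEM plus 10% FBS received 23 nL compound or DMSO vehicle; blue-channel (405/460 nm) intensity scored against triamterene as reference fluorophore.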

[13] = biological target: Glucocorticoid receptor (Homo sapiens) (UniProt P04150); test: qHTS assay to identify small molecule agonists of the glucocorticoid receptor (GR) signaling pathway (AID 720691; active means well fitted activation curve with a large enough effect in the signal ratio in the repeat runs, not every such curve was filed as active; the % refers to the signal ratio)
Chain of Glucocorticoid receptor (Homo sapiens) (P04150 whole entry, looked up): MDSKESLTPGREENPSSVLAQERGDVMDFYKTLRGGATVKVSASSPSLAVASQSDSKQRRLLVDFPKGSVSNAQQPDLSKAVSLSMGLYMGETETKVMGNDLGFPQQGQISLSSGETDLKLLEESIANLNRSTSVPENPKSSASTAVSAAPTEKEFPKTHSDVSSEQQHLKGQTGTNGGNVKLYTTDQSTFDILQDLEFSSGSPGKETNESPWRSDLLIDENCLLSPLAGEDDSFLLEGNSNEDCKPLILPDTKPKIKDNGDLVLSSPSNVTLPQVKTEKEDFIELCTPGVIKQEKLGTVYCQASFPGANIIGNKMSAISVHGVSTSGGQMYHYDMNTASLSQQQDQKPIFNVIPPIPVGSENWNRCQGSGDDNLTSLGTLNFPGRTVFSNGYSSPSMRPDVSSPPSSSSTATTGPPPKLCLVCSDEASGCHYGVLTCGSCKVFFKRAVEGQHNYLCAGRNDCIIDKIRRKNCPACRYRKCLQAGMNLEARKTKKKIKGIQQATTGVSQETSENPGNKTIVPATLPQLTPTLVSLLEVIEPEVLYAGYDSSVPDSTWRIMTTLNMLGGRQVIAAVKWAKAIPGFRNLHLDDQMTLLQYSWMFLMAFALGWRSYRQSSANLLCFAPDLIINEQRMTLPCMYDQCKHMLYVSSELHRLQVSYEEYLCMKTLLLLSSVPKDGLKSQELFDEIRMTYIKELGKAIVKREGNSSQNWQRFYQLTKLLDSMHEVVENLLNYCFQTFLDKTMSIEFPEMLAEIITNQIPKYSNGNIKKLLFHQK
How it was run: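 Agonist-mode qHTS in HeLa cells stably expressing a glucocorticoid-response-element beta-lactamase reporter. Fluorescence intensity read with FRET substrate (2 h, room temperature) after 18 h compound treatment at 37 C.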

[14] = biological target: Glucocorticoid receptor (Homo sapiens) (UniProt P04150); test: qHTS assay to identify small molecule antagonists of the glucocorticoid receptor (GR) signaling pathway (AID 720692; active means well fitted inhibition curve with a large enough effect in the signal ratio in the repeat runs, not every such curve was filed as active; the % refers to the signal ratio)
How it was run: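 Inhibition of dexamethasone-driven (5 nM final) beta-lactamase expression was measured in GRE-reporter HeLa cells over 18 h at 37C. Fluorescence was read after 2 h with the B/G FRET substrate at room temperature.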

[15] = qHTS assay to test for compound auto fluorescence at 460 nm (blue) in HEK293 cell free culture (AID 720681)
How it was run: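 Compounds were added to cell-free DMEM with 10% FBS and fluorescence read directly. The blue channel used 405 nm excitation and 460 nm emission, with triamterene as the reference fluorophore.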

[16] = qHTS assay to test for compound auto fluorescence at 535 nm (green) in HepG2 cell free culture (AID 720686)
[17] = qHTS assay to test for compound auto fluorescence at 460 nm (blue) in HepG2 cells (AID 720687)
How it was run: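 HepG2 cells in MEM with 10% FBS, attached overnight at 37 C, were exposed to compound or DMSO for 1 hr at 37 C, 5% CO2. Blue fluorescence was read at 405/460 nm, with triamterene as reference fluorophore.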

[18] = qHTS assay to test for compound auto fluorescence at 460 nm (blue) in HEK293 cells (AID 720678)
How it was run: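 Auto fluorescence in the blue band was quantified as triamterene equivalency. HEK293 cells were seeded at 2,000/well, dosed after a 4-5 hr attachment, and kept overnight at 37C before the 405/460 nm reading.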

[19] = qHTS assay to test for compound auto fluorescence at 535 nm (green) in HEK293 cells (AID 720680)
On the % scale 0 is the no-effect control and ±100 the full control effect.

Cc1ncc(COP(=O)(O)O)c(C=O)c1O
inactive: Potency [1] | Potency [2] | Potency [3] | outcome [4] | Potency [5] | outcome [6] | outcome [7] | outcome [8] | outcome [9] | outcome [10] | outcome [11] | outcome [12] | Potency [13] | Potency [14]

N[C@@H](CCC(=O)O)C(=O)O
inactive: Potency [1] | Potency [2] | Potency [3] | outcome [4] | Potency [5] | outcome [7] | outcome [8] | outcome [15] | outcome [9] | outcome [10] | outcome [11] | outcome [12] | outcome [16] | outcome [17] | Potency [13] | Potency [14]

CN1C(C)(C)CC(O)CC1(C)C
inactive: Potency [1] | Potency [2] | Potency [3] | outcome [4] | Potency [5] | outcome [6] | outcome [7] | outcome [8] | outcome [15] | outcome [9] | outcome [11] | outcome [12] | outcome [16] | outcome [17]

O=C(O)c1cn(C2CC2)c2cc(N3CCNCC3)c(F)cc2c1=O
inactive: Potency [1] | Potency [2] | Potency [3] | outcome [4] | Potency [5] | fluorescence, relative to Rose Bengal [6] -0.332% [at 18.6 µM] | fluorescence, % of triamterene [18] 0.0142% [at 18.6 µM] | fluorescence, % of fluorescent control [8] -0.0071% [at 18.6 µM] | fluorescence, % of fluorescein [19] -0.0935% [at 18.6 µM] | activity change [9] 0.0246% [at 18.6 µM] | fluorescence, % of fluorescent control [10] -0.102% [at 18.6 µM] | fluorescence, % of Rose Bengal [11] 0.543% [at 18.6 µM] | fluorescence, % of fluorescent control [12] 0.0229% [at 18.6 µM] | fluorescence, % of fluorescein control [16] 0.0355% [at 18.6 µM] | fluorescence, % of fluorescent control [17] -0.0408% [at 18.6 µM] | Potency [13] | Potency [14]

O=S(=O)(O)c1cccc(S(=O)(=O)O)c1
inactive: Potency [1] | Potency [2] | Potency [3] | outcome [4] | outcome [6] | outcome [7] | outcome [18] | outcome [8] | outcome [19] | outcome [15] | outcome [9] | outcome [11] | outcome [12] | outcome [16] | outcome [17]

CC(=O)c1ccccc1[N+](=O)[O-]
inactive: Potency [1] | Potency [2] | Potency [3] | outcome [4] | Potency [5] | outcome [6] | outcome [7] | outcome [18] | outcome [8] | outcome [19] | outcome [15] | outcome [9] | outcome [10] | outcome [11] | outcome [12] | outcome [16] | outcome [17]

CCOCC(C)O (stereo not given)
inactive: Potency [1] | Potency [2] | Potency [3] | outcome [4] | outcome [6] | outcome [7] | outcome [18] | outcome [8] | outcome [19] | outcome [15] | outcome [9] | outcome [10] | outcome [11] | outcome [12] | outcome [17] | Potency [13] | Potency [14]

CC[N+](CC)(CC)CCOc1cccc(OCC[N+](CC)(CC)CC)c1OCC[N+](CC)(CC)CC
inactive: Potency [1] | Potency [2] | Potency [3] | outcome [4] | outcome [6] | outcome [7] | outcome [18] | outcome [8] | outcome [19] | outcome [15] | outcome [9] | outcome [10] | outcome [11] | outcome [12] | outcome [16] | outcome [17] | Potency [13] | Potency [14]

Cc1ccc(-c2ncc(Cl)cc2-c2ccc(S(C)(=O)=O)cc2)cn1
inactive: Potency [1] | Potency [2] | Potency [3] | outcome [4] | Potency [5] | outcome [6] | outcome [7] | outcome [8] | outcome [19] | outcome [15] | outcome [9] | outcome [10] | outcome [11] | outcome [12] | outcome [16] | outcome [17]

CCCCCCC#CC(=O)OC
inactive: Potency [1] | Potency [2] | Potency [3] | outcome [4] | Potency [5] | outcome [6] | outcome [7] | outcome [18] | outcome [8] | outcome [19] | outcome [9] | outcome [10] | outcome [11] | outcome [12] | outcome [16] | outcome [17]

Nc1c2c(nc3c1CCC3)CCCC2
inactive: Potency [1] | Potency [2] | Potency [3] | outcome [4] | Potency [5] | outcome [7] | outcome [18] | outcome [8] | outcome [19] | outcome [15] | outcome [9] | outcome [10] | outcome [11] | outcome [12] | outcome [16] | outcome [17]

CC1CCC(CO)CC1 (stereo not given)
inactive: Potency [1] | Potency [2] | outcome [4] | Potency [5] | outcome [6] | outcome [18] | outcome [8] | outcome [19] | outcome [15] | outcome [9] | outcome [10] | outcome [11] | outcome [12] | outcome [16] | Potency [13]

CCN1C=CN(C)C1C (stereo not given)
inactive: Potency [1] | Potency [2] | Potency [3] | outcome [4] | outcome [7] | outcome [18] | outcome [8] | outcome [19] | outcome [15] | outcome [9] | outcome [11] | outcome [12] | outcome [16] | Potency [13] | Potency [14]

NCCCC(N)(C(=O)O)C(F)F (stereo not given)
inactive: Potency [1] | Potency [2] | Potency [3] | outcome [4] | outcome [7] | outcome [18] | outcome [8] | outcome [19] | outcome [9] | outcome [11] | outcome [12] | outcome [16] | outcome [17] | Potency [14]

COC(=O)C1=C(C)NC(C)=C(C(=O)OC(C)C)C1c1cccc2nonc12 (stereo not given)
inactive: Potency [1] | Potency [2] | outcome [4] | fluorescence, relative to Rose Bengal [6] 0.351% [at 18.6 µM] | fluorescence, % of fluorescein control [7] 0.024% [at 18.6 µM] | fluorescence, % of triamterene [18] -0.009% [at 18.6 µM] | fluorescence, % of fluorescent control [8] 0.0072% [at 18.6 µM] | fluorescence, % of fluorescein [19] -0.0539% [at 18.6 µM] | fluorescence, % of fluorescent control [15] 0.0173% [at 18.6 µM] | activity change [9] 0.0719% [at 18.6 µM] | fluorescence, % of fluorescent control [10] -0.0484% [at 18.6 µM] | fluorescence, % of Rose Bengal [11] -0.0514% [at 18.6 µM] | fluorescence, % of fluorescent control [12] -0.0347% [at 18.6 µM] | fluorescence, % of fluorescein control [16] -0.0109% [at 18.6 µM] | fluorescence, % of fluorescent control [17] 0.0339% [at 18.6 µM] | Potency [13]

NC(N)=NCCN1CCCCCCC1
inactive: Potency [1] | outcome [4] | fluorescence, relative to Rose Bengal [6] 0.248% [at 18.6 µM] | fluorescence, % of fluorescein control [7] 0.0444% [at 18.6 µM] | fluorescence, % of triamterene [18] -0.176% [at 18.6 µM] | fluorescence, % of fluorescent control [8] -0.493% [at 18.6 µM] | activity change [9] 0.0837% [at 18.6 µM] | fluorescence, % of fluorescent control [10] -0.0086% [at 18.6 µM] | fluorescence, % of Rose Bengal [11] -0.0563% [at 18.6 µM] | fluorescence, % of fluorescent control [12] 0.0071% [at 18.6 µM] | fluorescence, % of fluorescein control [16] 0.0218% [at 18.6 µM] | fluorescence, % of fluorescent control [17] -0.0842% [at 18.6 µM] | Potency [13] | Potency [14]
